In PubChem BioAssay (EPA / NIEHS):
Results filed as inconclusive are left out. The source made the active and inactive calls. Rule for the calls: active = hit-call score of the fitted dose curve at least 0.9, where 1 is the maximum; inconclusive = response in the unintended direction; inactive = score below 0.9.

What was measured:
[1] = biological target: human Thyroid hormone Receptor beta (TRb), THRB (gene 7068) (UniProt P10828); experiment: ATG_hTRb_XSP1: Attagene TRANS-FACTORIAL Multi-Species (XSP1) HepG2 Assay for human Thyroid hormone Receptor beta (TRb) (AID 2283808)
Chain of human Thyroid hormone Receptor beta (TRb), THRB (gene 7068) (P10828 whole entry, looked up, the tested form may be a part): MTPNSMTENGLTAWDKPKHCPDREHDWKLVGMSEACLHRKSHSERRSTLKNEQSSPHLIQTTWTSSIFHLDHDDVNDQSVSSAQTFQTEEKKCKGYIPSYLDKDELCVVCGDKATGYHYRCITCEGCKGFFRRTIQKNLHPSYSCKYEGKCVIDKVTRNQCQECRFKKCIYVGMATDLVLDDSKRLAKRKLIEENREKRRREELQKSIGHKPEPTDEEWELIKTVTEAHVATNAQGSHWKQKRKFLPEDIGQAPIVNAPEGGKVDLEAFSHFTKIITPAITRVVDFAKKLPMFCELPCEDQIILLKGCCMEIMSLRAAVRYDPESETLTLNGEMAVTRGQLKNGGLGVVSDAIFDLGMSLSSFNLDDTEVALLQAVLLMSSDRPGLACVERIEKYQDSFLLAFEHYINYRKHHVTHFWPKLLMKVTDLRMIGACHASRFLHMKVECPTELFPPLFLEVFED
Method in brief: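 Readout is reporter mRNA induction measured by RT-PCR, fluorescent labelling and capillary electrophoresis, fitted upward relative to DMSO. Transiently transfected human HepG2 cells expressing NR-Gal4 chimeras were dosed for 24 h, medium containing 3 nM 6-alpha-fluorotestosterone.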

[2] = biological target: zebrafish Thyroid Hormone Receptor beta (TRb), thrb (gene 30607) (UniProt Q9PVE4); experiment: ATG_zfTRb_XSP1: Attagene TRANS-FACTORIAL Multi-Species (XSP1) HepG2 Assay for zebrafish Thyroid Hormone Receptor beta (TRb) (AID 2283809)
Chain of zebrafish Thyroid Hormone Receptor beta (TRb), thrb (gene 30607) (Q9PVE4 whole entry, looked up, the tested form may be a part): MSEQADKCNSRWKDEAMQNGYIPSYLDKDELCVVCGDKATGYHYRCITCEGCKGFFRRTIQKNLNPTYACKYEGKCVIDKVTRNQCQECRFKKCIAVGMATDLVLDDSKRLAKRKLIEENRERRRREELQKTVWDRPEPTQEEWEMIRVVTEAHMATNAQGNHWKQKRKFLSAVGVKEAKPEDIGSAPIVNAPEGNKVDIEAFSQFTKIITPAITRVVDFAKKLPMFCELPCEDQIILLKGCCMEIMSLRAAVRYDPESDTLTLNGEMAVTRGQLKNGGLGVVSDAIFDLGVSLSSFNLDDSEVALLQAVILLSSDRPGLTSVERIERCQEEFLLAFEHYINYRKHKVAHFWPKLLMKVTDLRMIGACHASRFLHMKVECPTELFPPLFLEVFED
Method in brief: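 HepG2 cells transiently transfected with multiplexed GAL4-UAS reporter units expressing chimeric zebrafish TRb–Gal4. Dosed 24 h with 3 nM 6-alpha-fluorotestosterone present; reporter mRNA measured by RT-PCR, HpaI digestion and capillary electrophoresis; gain of signal versus DMSO.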

[3] = ATG_XTT_Cytotoxicity_XSP1: Cytotoxicity Assessment in the Attagene TRANS-FACTORIAL Multi-Species (XSP1) HepG2 Assay (AID 2283810)
Method in brief: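 XTT viability readout taken at 24 hours post-dosing in HepG2 liver cells co-treated with 3 nM 6-alpha-fluorotestosterone. Signal loss relative to DMSO controls reflects cytotoxicity.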

[4] = ATG_M_06_XSP2: Attagene TRANS-FACTORIAL Multi-Species (XSP2) HepG2 Assay for M06 Transcription Factor (Internal Marker) (AID 2283811);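 note: internal background marker reporter mRNA measured by RT-PCR and capillary electrophoresis; hits are increases in signal above the DMSO baseline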
Method in brief: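 Cells of the human liver line HepG2 carried transfected reporter transcription units and were treated for 24 h. Induced reporter transcripts were detected by fluorescence after RT-PCR and capillary electrophoresis, with activity fitted in the gain direction against DMSO.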

[5] = test system: turtle Estrogen Receptor (ERa), gene 101933533; experiment: ATG_trERa_XSP2: Attagene TRANS-FACTORIAL Multi-Species (XSP2) HepG2 Assay for turtle Estrogen Receptor (ERa) (AID 2283812);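 note: actives raise reporter signal above DMSO so AC50 reflects agonist activity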
Method in brief: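 Readout is reporter mRNA quantified by RT-PCR with capillary electrophoresis after 24 h compound exposure, increase relative to DMSO. Uses transiently transfected human HepG2 liver cells carrying a chimeric turtle ERa-Gal4 receptor driving GAL4-UAS reporters.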

[6] = biological target: zebrafish Estrogen Receptor (ER1), esr1 (gene 259252) (UniProt P57717); experiment: ATG_zfER1_XSP2: Attagene TRANS-FACTORIAL Multi-Species (XSP2) HepG2 Assay for zebrafish Estrogen Receptor (ER1) (AID 2283816)
Chain of zebrafish Estrogen Receptor (ER1), esr1 (gene 259252) (P57717 whole entry, looked up): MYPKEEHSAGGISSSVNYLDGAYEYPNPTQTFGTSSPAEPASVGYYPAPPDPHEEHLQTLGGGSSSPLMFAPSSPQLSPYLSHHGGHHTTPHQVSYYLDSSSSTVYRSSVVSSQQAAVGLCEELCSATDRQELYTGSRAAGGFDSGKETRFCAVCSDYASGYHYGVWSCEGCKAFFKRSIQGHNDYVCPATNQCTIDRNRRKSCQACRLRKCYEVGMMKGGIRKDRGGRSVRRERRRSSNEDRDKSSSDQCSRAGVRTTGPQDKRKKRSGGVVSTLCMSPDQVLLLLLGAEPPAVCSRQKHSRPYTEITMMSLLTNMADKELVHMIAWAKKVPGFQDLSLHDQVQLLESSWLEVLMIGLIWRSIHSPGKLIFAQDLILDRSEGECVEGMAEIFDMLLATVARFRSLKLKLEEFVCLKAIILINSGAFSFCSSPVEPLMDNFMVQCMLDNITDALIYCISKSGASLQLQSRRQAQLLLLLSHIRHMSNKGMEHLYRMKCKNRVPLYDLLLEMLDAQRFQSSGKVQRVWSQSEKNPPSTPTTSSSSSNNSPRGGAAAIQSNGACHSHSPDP
Method: ATG_XSP2_multi-species_TRANS is a cell-based, multiplexed assay created by modifying the existing Attagene TRANS-FACTORIAL system to include a panel of nuclear receptors from some or all the following species: human (Homo sapiens), mouse (Mus musculus), frog (Xenopus laevis), zebrafish (Danio rerio), chicken (Gallus gallus), and turtle (Chrysemys picta). The ECOTOX-FACTORIAL format uses HepG2, a human liver cell line, with measurements taken at 24 hours after chemical dosing in a 24-well plate. Xsp2 included 3 nM 6-alpha-fluorotestosterone and 1.5 nM norgestrel to stimulate the androgen receptor.ATG_zfER1_XSP2 is one of 29 assay components measured or calculated from the ATG_XSP2_multi-species_TRANS assay. It is designed to make measurements of mRNA induction, a form of inducible reporter, as detected with fluorescence intensity signals by Reverse transcription polymerase chain reaction (RT-PCR) and Capillary electrophoresis technology.The assay endpoint ATG_zfER1_XSP2 was analyzed in the positive analysis fitting direction relative to DMSO as the negative control and baseline of activity. […] Furthermore, this assay endpoint can be referred to as a primary readout, because this assay has produced multiple assay endpoints where this one serves a reporter gene function. […]

[7] = biological target: chicken Estrogen Receptor (ERa), ESR1 (gene 396099) (UniProt P06212); experiment: ATG_chERa_XSP2: Attagene TRANS-FACTORIAL Multi-Species (XSP2) HepG2 Assay for chicken Estrogen Receptor (ERa) (AID 2283817);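 note: actives raise reporter signal above DMSO so AC50 reflects ER activation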
Chain of chicken Estrogen Receptor (ERa), ESR1 (gene 396099) (P06212 whole entry, looked up, the tested form may be a part): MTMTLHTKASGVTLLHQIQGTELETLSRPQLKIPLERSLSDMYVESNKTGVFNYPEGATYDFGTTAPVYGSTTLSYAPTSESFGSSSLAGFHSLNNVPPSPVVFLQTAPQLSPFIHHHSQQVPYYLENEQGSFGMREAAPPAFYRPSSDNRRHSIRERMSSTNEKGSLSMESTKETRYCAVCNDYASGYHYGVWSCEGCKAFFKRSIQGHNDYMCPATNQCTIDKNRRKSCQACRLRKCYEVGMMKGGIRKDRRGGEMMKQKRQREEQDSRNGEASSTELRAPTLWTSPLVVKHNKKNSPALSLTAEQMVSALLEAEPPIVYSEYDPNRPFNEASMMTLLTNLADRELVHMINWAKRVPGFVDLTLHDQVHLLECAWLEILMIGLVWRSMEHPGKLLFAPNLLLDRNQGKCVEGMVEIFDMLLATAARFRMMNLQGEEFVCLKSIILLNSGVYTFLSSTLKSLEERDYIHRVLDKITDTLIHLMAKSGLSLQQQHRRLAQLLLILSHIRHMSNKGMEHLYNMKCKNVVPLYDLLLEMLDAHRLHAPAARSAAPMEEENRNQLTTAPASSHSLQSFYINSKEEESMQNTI
Method in brief: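 Exogenous chicken ERa-Gal4 chimera activity was assessed in transfected human liver HepG2 cells after 24 h of treatment. Induced reporter mRNA was quantified fluorescently by capillary electrophoresis, with DMSO as baseline.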

[8] = test system: zebrafish Estrogen Receptor (ER2a), gene 317734; experiment: ATG_zfER2a_XSP2: Attagene TRANS-FACTORIAL Multi-Species (XSP2) HepG2 Assay for zebrafish Estrogen Receptor (ER2a) (AID 2283818);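 note: hits raise reporter mRNA so AC50 reflects activation of zebrafish ER2a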
Method in brief: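 Multiplexed trans-reporter readout: RT-PCR then capillary electrophoresis of reporter transcripts after 24 h compound treatment. Human HepG2 carries transfected zebrafish ER2a-Gal4 chimera; 3 nM 6-alpha-fluorotestosterone plus 1.5 nM norgestrel present. Induction scored against DMSO.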

[9] = biological target: GAL4 Transcription Factor (Internal Marker), GAL4 (gene 855828) (UniProt P04386); experiment: ATG_GAL4_XSP2: Attagene TRANS-FACTORIAL Multi-Species (XSP2) HepG2 Assay for GAL4 Transcription Factor (Internal Marker) (AID 2283814);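 note: GAL4 reporter mRNA background control in MRTU transfected cells not a receptor target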
Chain of GAL4 Transcription Factor (Internal Marker), GAL4 (gene 855828) (P04386 whole entry, looked up, the tested form may be a part): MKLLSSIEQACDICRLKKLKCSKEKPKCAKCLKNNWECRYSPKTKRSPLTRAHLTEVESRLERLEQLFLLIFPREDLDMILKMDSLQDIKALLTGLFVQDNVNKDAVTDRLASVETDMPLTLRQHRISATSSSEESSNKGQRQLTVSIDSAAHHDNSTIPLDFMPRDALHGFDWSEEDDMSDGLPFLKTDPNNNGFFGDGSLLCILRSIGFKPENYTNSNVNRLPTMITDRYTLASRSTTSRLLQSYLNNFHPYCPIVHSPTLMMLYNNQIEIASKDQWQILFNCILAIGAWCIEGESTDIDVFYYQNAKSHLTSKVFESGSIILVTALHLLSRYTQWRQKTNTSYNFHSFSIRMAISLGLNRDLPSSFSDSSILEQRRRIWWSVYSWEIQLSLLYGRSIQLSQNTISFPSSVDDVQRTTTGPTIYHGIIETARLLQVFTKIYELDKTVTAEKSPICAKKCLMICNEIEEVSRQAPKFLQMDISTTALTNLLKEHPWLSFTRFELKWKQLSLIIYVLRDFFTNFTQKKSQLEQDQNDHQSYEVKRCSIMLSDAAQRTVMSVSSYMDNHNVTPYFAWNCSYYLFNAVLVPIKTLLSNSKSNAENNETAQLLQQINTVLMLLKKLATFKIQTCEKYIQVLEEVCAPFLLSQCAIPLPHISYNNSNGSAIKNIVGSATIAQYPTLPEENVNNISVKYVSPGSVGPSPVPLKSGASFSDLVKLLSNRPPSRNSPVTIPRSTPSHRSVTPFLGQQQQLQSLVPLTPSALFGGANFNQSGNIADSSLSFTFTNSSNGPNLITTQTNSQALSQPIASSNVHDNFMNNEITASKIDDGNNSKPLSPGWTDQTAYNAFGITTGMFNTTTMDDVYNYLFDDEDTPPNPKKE
Method in brief: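 Background-control readout: gain-of-signal fitted against DMSO. After 24 h exposure of transfected HepG2 (MRTU, GAL4-UAS reporters; 3 nM 6-alpha-fluorotestosterone, 1.5 nM norgestrel present), transcripts quantified by RT-PCR and capillary electrophoresis fluorescence.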

[10] = test system: chicken Androgen Receptor (AR), gene 422165; experiment: ATG_chAR_XSP2: Attagene TRANS-FACTORIAL Multi-Species (XSP2) HepG2 Assay for chicken Androgen Receptor (AR) (AID 2283819);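 note: hits raise reporter mRNA above DMSO so potency is for activation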
Method in brief: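 Readout is reporter mRNA induction via RT-PCR/capillary electrophoresis after 24 h chemical exposure, positive direction relative to DMSO. Transiently transfected HepG2 express chimeric chicken AR–GAL4; AR stimulated by 3 nM 6-alpha-fluorotestosterone and 1.5 nM norgestrel.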

Row | Structure (SMILES) | outcome [1] | outcome [2] | outcome [3] | outcome [4] | AC50 [5] | AC50 [6] | AC50 [7] | AC50 [8] | outcome [9] | outcome [10]
1 | C[C@]12CC[C@H]3C(=CCc4cc(O)ccc43)[C@@H]1CCC2=O | inactive | inactive | inactive | inactive | 12.9 nM (active) | 86 nM (active) | 14.6 nM (active) | 14.7 nM (active) |  | 
2 | O=C(c1ccccc1)c1ccc(O)cc1O | inactive | inactive |  | inactive | 2810 nM (active) | 10000 nM (active) | 2770 nM (active) | 4680 nM (active) | inactive | inactive
